Results on twelve compounds are retold here after PubChem BioAssay (NCI).

Test systems include HCT-15 colon; HT29 colon; SNB-75 CNS; SNB-19 CNS; U251 CNS; PC-3 prostate; SK-MEL-5 melanoma; UACC-62 melanoma; LOX IMVI melanoma; SK-MEL-28 melanoma.
What all share (assay): NCI-60 one-dose screen, 48 h (100 = growth as untreated, 0 = no growth, -100 = all killed)
What all share (conditions): 10 µM unless noted

This is part of a sample that, as a whole, favours compounds with a hit. Of some 83,000 tested, about 20% had one in any assay.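 Interpretation: 100, growth as untreated; towards 0, rising growth inhibition; 0, no net growth; 0 to -100, cell death. Compounds scoring below 10 were considered active.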 Unmarked numbers belong to inactive results. Activity calls are given as the source filed them.

`COc1ccc(C2=NN(C(C)=O)C(c3cccc(Nc4ccnc5cc(Cl)ccc45)c3)C2)cc1` (stereo not given): the growth with HCT-15 colon was 44.8%; in the experiment on HT29 colon, 7.9% (active); in the experiment with SNB-75 CNS it was 56.4%; with SNB-19 CNS it was 56.5%; with U251 CNS, 51%; with PC-3 prostate, 31%. Further, the growth in the experiment with SK-MEL-5 melanoma is 43.7%; in the experiment with UACC-62 melanoma, 68.6%; with LOX IMVI melanoma it was 42.7%; with SK-MEL-28 melanoma, 73%.
Take `COP(=O)(OC)C(c1ccccc1)(c1ccccc1)c1ccccc1`: the growth in the experiment with HCT-15 colon was 107%; with HT29 colon it was 91.4%; in the experiment with SNB-75 CNS, 108%; in the experiment with SNB-19 CNS, 99.9%; with U251 CNS, 87.7%; in the experiment with PC-3 prostate it was 75.2%. Moreover, the growth is 89.5% in the experiment with SK-MEL-5 melanoma, 70.9% in the experiment with UACC-62 melanoma, 84.2% in the experiment on LOX IMVI melanoma and 109% in the experiment on SK-MEL-28 melanoma.
`OC(c1ccccc1)C(NCc1ccccc1)c1ccccc1` (stereo not given): the growth in the experiment with HCT-15 colon was 108%; with HT29 colon it was 103%; with SNB-75 CNS, 91%; with SNB-19 CNS, 87.8%; in the experiment with U251 CNS, 102%; in the experiment on PC-3 prostate, 79.9%. In addition, the growth in the experiment with SK-MEL-5 melanoma is 108%; with UACC-62 melanoma, 90.3%; with LOX IMVI melanoma, 85.5%; with SK-MEL-28 melanoma it was 101%.
Take `CC(C)CC1NC(=O)C(CCCN)NC(=O)C(C(C)C)NC(=O)C2CCCN2C(=O)C(Cc2ccccc2)NC(=O)C(CC(C)C)NC(=O)C(CCCN)NC(=O)C(C(C)C)NC(=O)C2CCCN2C(=O)C(Cc2ccccc2)NC1=O` (stereo not given): the growth with HCT-15 colon is 7.83% (active); in the experiment on HT29 colon, -51.7% (active); in the experiment on SNB-75 CNS, -81.5% (active); in the experiment with SNB-19 CNS, -83% (active); with U251 CNS it was -94.4% (active); in the experiment with PC-3 prostate, -49.2% (active). Besides, the growth in the experiment on SK-MEL-5 melanoma was -98.3% (active); in the experiment with UACC-62 melanoma it was -75.3% (active); in the experiment with LOX IMVI melanoma it was -86.7% (active); in the experiment with SK-MEL-28 melanoma, -72.1% (active).
On to `C[C@H]1O[C@@H](O[C@H]2[C@@H](O)C[C@H](O[C@H]3[C@@H](O)C[C@H](O[C@H]4CC[C@]5(C)C6C[C@@H](O)[C@]7(C)[C@@H](C8=CC(=O)OC8)CC[C@]7(O)C6CC[C@@H]5C4)O[C@@H]3C)O[C@@H]2C)C[C@H](O)[C@@H]1O` (stereo not given in full), for which the growth in the experiment with HCT-15 colon is -94.9% (active); with HT29 colon it was -84.5% (active); in the experiment on SNB-75 CNS it was -75.6% (active); in the experiment with SNB-19 CNS it was -100% (active); with U251 CNS, -100% (active); with PC-3 prostate, -21.3% (active). Besides, the growth in the experiment with SK-MEL-5 melanoma was -100% (active); with UACC-62 melanoma, -98.8% (active); with LOX IMVI melanoma, -98.1% (active); with SK-MEL-28 melanoma it was -56.3% (active).
Consider `O=C(Nc1ccccc1)c1cc(-n2cnc([N+](=O)[O-])c2)cc(-n2cnc([N+](=O)[O-])c2)n1`, for which the growth in the experiment on HCT-15 colon was 114%; with HT29 colon it was 107%; with SNB-75 CNS, 98.9%; in the experiment on SNB-19 CNS it was 106%; with U251 CNS, 101%; in the experiment with PC-3 prostate, 88.8%. Besides, the growth is 95.6% in the experiment on SK-MEL-5 melanoma, 103% in the experiment on UACC-62 melanoma, 94.2% in the experiment on LOX IMVI melanoma and 122% in the experiment on SK-MEL-28 melanoma.
In the case of `COc1ccc2c(c1)sc1nc(-c3ccc(N(C)C)cc3)cn12`, the growth is 116% in the experiment with HCT-15 colon; 113% in the experiment on HT29 colon; 162% in the experiment on SNB-75 CNS; 95.3% in the experiment with SNB-19 CNS; 98.3% in the experiment with U251 CNS; 60.6% in the experiment on PC-3 prostate. The growth is 108% in the experiment on SK-MEL-5 melanoma, 104% in the experiment with UACC-62 melanoma, 113% in the experiment on LOX IMVI melanoma and 144% in the experiment on SK-MEL-28 melanoma.
For `NC(=O)NS(=O)(=O)c1ccc(N2N=C(C(F)(F)F)CC2c2cc(C(F)(F)F)cc(C(F)(F)F)c2)cc1` (stereo not given), the growth in the experiment on HCT-15 colon is 62.9%; in the experiment on HT29 colon, 70.4%; with SNB-75 CNS it was 68.1%; with SNB-19 CNS it was 85%; with U251 CNS, 74.6%; in the experiment with PC-3 prostate, 16.2%. Also, the growth in the experiment on SK-MEL-5 melanoma is 75.5%; in the experiment on UACC-62 melanoma, 82.7%; in the experiment with LOX IMVI melanoma it was 78.6%; in the experiment on SK-MEL-28 melanoma, 84.8%.
As to `Cc1cccc2nnc(-c3ccccc3)n12`, the growth is 101% with HCT-15 colon; 106% in the experiment on HT29 colon; 107% in the experiment with SNB-75 CNS; 97.1% with SNB-19 CNS; 108% with U251 CNS; 104% with PC-3 prostate. In addition, the growth with SK-MEL-5 melanoma was 110%; with UACC-62 melanoma it was 99.6%; in the experiment with LOX IMVI melanoma it was 99.4%; in the experiment with SK-MEL-28 melanoma, 112%.
Consider `[N-]=[N+]=NCc1cccc(/C(O)=C/C(=O)C(=O)O)c1`, for which the growth was 113% in the experiment on HCT-15 colon; 83.9% in the experiment with HT29 colon; 73.6% in the experiment on SNB-75 CNS; 101% in the experiment on SNB-19 CNS; 103% with U251 CNS; 97.3% with PC-3 prostate. Further, the growth in the experiment on SK-MEL-5 melanoma is 106%; in the experiment with UACC-62 melanoma it was 92.4%; in the experiment on LOX IMVI melanoma it was 92.6%; with SK-MEL-28 melanoma, 82.1%.
Take `COc1ccc(C2=NN(C(C)=O)C(c3c(C)nn(-c4ccccc4)c3N3CCOCC3)C2)cc1` (stereo not given): the growth is 103% in the experiment on HCT-15 colon; 101% with HT29 colon; 74.4% with SNB-75 CNS; 85.8% with SNB-19 CNS; 89.3% with U251 CNS; 79.7% in the experiment on PC-3 prostate. Moreover, the growth in the experiment with SK-MEL-5 melanoma was 97.6%; in the experiment with UACC-62 melanoma, 87.8%; in the experiment with LOX IMVI melanoma, 97.8%; in the experiment on SK-MEL-28 melanoma it was 108%.
For `COc1cc(/C=C/C(=O)c2c(C)n([O-])c3ccccc3[n+]2=O)cc(OC)c1OC`, the growth was 30% in the experiment on HCT-15 colon; 65.4% with HT29 colon; 81% in the experiment with SNB-75 CNS; 50.8% with SNB-19 CNS; 47.7% in the experiment with U251 CNS; 25.5% in the experiment on PC-3 prostate. The growth in the experiment with SK-MEL-5 melanoma is 21.3%; in the experiment on UACC-62 melanoma it was 54.7%; in the experiment on LOX IMVI melanoma it was 50.9%; with SK-MEL-28 melanoma, 79%.
